IL-1B inflam inh = inflammasome signaling inhibition, IL-1 beta readout; THP-1 LPS/ATP IL-1B secretion, AlphaLISA, 16 h; stronger effect = lower value; activity change, % at 57.5 µM; 360,000 compounds, 4.7% hits; AID 743279; in the data active = activity change below about -50%; inconclusive = mostly about -30% to -49%
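THP-1 cells pretreated 1 hr with compounds (up to 57.5 uM final), then stimulated with LPS (250 ng/mL final) plus ATP (1.25 mM final); secreted IL-1B measured by AlphaLISA after 16 hr, decreased signal indicating inhibition.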
HT1080 IDH1KD tx = kills HT-1080 cells with IDH1 knockdown; HT-1080 IDH1 knockdown viability, ATP luminescence, 48 h; 360,000 compounds, 2% hits; Potency, µM (top dose mostly 46.1 µM), without a hit: top-dose activity, negative = toxicity, usual class: cytotoxic;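 also: potency is read from the fitted curve at half-maximal effect; 0% = DMSO wells and -100% = cell-free medium wells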
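IDH1KD HT-1080 cells, 750/well, RPMI + 5% FBS; compound pinned after 2 h settling; 48 h, 37 °C; CellTiter-Glo luminescence; % activity normalised to DMSO and no-cell wells; curves fitted, classed by r2 and efficacy.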
HT1080NT lethal = kills 2HG-producing HT-1080-NT fibrosarcoma cells | HT-1080-NT fibrosarcoma viability, CellTiter-Glo ATP luminescence, 48 h | Potency, µM (highest dose often 46.1 µM), inactives show at the top dose activity, negative = less viability, usual class: cytotoxic | 360,000 compounds, 1.6% hits | AID 686970;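 also: NT is the 2HG producing partner of a matched IDH1 knockdown line; potency is read from the fitted curve at half-maximal effect; 0% = DMSO-treated cells and -100% = media-only wells without cells; nearly all actives have a fitted effect of over 55% in size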
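HT-1080-NT fibrosarcoma cells (2HG-overproducing), 750 cells/well in RPMI with 5% FBS, dosed after 2 h and incubated 48 h at 37C. CellTiter-Glo luminescence normalized to DMSO and no-cell wells; concentration-response curves fitted and classed.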
ALOX12 inh = ALOX12 (human) lipoxygenase inhibition; P18054; purified 12hLO, xylenol orange hydroperoxide absorbance; Potency, µM (top dose mostly 108 µM), for inactives: at the highest dose activity change, negative = inhibition, usual class: inhibitors; 580,000 compounds, 1.1% hits; AID 1671190; also: potency is read from the fitted curve at half-maximal effect
Target sequence (P18054 whole entry, looked up): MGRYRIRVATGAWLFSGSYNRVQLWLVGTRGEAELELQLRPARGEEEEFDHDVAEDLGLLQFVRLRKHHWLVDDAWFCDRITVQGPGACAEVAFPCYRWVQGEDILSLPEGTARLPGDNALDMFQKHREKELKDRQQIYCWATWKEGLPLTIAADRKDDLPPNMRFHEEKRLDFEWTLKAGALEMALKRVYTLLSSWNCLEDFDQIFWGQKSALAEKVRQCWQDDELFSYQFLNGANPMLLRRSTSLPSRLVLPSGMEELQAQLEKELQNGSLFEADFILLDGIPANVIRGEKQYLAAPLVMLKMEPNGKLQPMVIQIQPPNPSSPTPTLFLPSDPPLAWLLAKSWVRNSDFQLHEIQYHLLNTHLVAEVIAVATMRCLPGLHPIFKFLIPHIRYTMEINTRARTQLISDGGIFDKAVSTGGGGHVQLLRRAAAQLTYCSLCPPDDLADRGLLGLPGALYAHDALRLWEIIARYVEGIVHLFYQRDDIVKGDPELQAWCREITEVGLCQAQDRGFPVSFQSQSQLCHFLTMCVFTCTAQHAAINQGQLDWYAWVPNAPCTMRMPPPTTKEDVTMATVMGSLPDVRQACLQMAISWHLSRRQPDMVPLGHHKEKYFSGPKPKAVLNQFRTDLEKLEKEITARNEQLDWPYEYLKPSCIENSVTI
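Purified human 12hLO (150 nM final) in 25 mM Hepes, 0.01% Triton X-100, pH 7.0 was preincubated 15 min at room temperature with compound. Then 40 uM arachidonic acid was added, 30 min. Hydroperoxide was read by Fe-XO absorbance ratio 573/405 nm.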
TDP1 cell noCPT = qHTS for Inhibitors of human tyrosyl-DNA phosphodiesterase 1 (TDP1): qHTS in cells in absence of CPT | Potency, µM (series often up to 46.2 µM), without a hit: at the top dose activity change, negative = growth inhibition, usual class: inhibitors | 420,000 compounds, 15% hits | DT40 Tdp1-/- hTDP1 cells, no CPT, ATP luminescence, 48 h; also: potency is read from the fitted curve at half-maximal effect; nearly all actives have a fitted effect of over 55% in size
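Chicken DT40 Tdp1-/- cells complemented with human TDP1, screened without camptothecin (DMSO vehicle only), 400 cells/well. Compounds pin-transferred, cells incubated at 37 °C for at least 48 hr. Growth read as ATP-dependent luminescence (CellTiter-Glo, 30 min at RT).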
DT40 TDP1 CPT = growth inhibition of DT40 Tdp1-/-;hTDP1 cells with camptothecin (screen for TDP1 inhibitors). chicken DT40 Tdp1-/-;hTDP1 cells + 20 nM CPT, ATP luminescence, 48 h. Potency, µM (series often up to 46.2 µM), for inactives: at the highest dose activity change, negative = growth inhibition, hits mostly inhibitors. 420,000 compounds, 12% hits. AID 686979; also: potency is read from the fitted curve at half-maximal effect; nearly all actives have a fitted effect of over 55% in size
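Chicken DT40 Tdp1-/- cells stably complemented with human TDP1 were seeded at 400 cells/well in medium containing 20 nM camptothecin, exposed to pin-transferred compounds, and grown at 37 °C for at least 48 hr. Viability was read as ATP luminescence.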
Numbers without * were called inactive; u = inconclusive; x = no result given; [ ] = dose if it differs, or a comment. The entries come from a sample that favours hits as a whole. Unless noted, calls follow the shape of the dose curve; as a rule, active = well fitted curve in the direction sought with a large enough effect; inconclusive = small, poorly fitted or top-dose-only effect, or another doubt; inactive = no such curve, though single readings can be large; an effect the other way counts as inactive or inconclusive. Unless noted, % is scaled to controls: 0 for no effect and ±100 for the full control effect.

SMILES	IL-1B inflam inh	HT1080 IDH1KD tx	HT1080NT lethal	ALOX12 inh	TDP1 cell noCPT	DT40 TDP1 CPT
Cc1[nH]n(-c2ncc(-c3ccc(Cl)cc3)s2)c(=O)c1C(c1ccc(Cl)cc1)C(C#N)C#N (centres undefined)	u	u	u	x	u	-23.2%
CSc1ncc(C(=O)Nc2ccc(Cl)cc2)c(C)n1	22.1	-11.9%	-5.6%	-29.9%	u	11.8%
CC(=O)N1CCSc2ccc(S(=O)(=O)Nc3ccc(C)cc3)cc21	15.6	-14.9%	-1.8%	-18.9%	-16.0%	u
COc1ccc(-n2nc(C(=O)NCC(=O)N3CCCCCC3)c3ccccc3c2=O)cc1	-3.3	-21.6%	1.7%	u	-29.3%	-5.7%
CC(C)CC1C(=O)N(Cc2cn(Cc3ccco3)nn2)CCS(=O)(=O)N1Cc1ccc(-c2cccc(CO)c2)cc1 (centres undefined)	-9.9	-6.8%	-5.3%	22.4µM*	16.4µM*	u
COc1ccccc1N1CCN(C(=O)c2ccc3[nH]c4c(c3c2)CC(C)CC4)CC1 (centres undefined)	-93.6*	u	u	-0.2%	u	16.4µM*
COc1ccc2c(c1)c(CCNNC(=O)C(C)(C)C)c(C)n2C(=O)c1ccc(Cl)cc1	u	-7.2%	6.6%	1.7%	16.4µM*	23.1µM*
COc1ccc(S(=O)(=O)Nc2cccc(-c3ccc(N4CCCCCC4)nn3)c2)c(OC)c1	-22.5	-3.0%	-24.5%	4.8%	29.1µM*	u
Cc1nc2ccc(NC(=O)c3ccccc3)cc2c(=O)n1Cc1ccc(F)cc1	-22.2	u	-17.2%	13.1%	13µM*	u
CC(=O)c1cccc(NC(=O)C2Cc3c(-c4ccc(Cl)cc4)ccnc3O2)c1 (centres undefined)	-8.2	u	u	x	10.3µM*	u
O=C(NCCO)c1cc2c([nH]c3ccccc32)c(-c2ccc(F)cc2)n1	-93.4*	-11.5%	-16.6%	0.0%	16.4µM*	u
O=C(NCc1cc(C(F)(F)F)ccc1Cl)c1cccc2c1C(=O)c1ccc(N3CCC(N4CCCCC4)CC3)cc1S2(=O)=O	91.6	-11.2%	-24.2%	u	2.91µM*	5.17µM*
Cc1nc(NC(=O)c2cccnc2)ccc1Br	-21.7	12.3%	7.5%	8.5%	u	-23.0%
O=C1c2ccccc2C(=O)C1Cc1cccc2ccccc12	14.7	3.6%	u	-29.5%	-26.6%	14.1µM*
O=C(Nc1ccccc1Cl)c1ccccc1Oc1ccc(C(F)(F)F)cc1[N+](=O)[O-]	15.5	u	u	u	18.4µM*	23.1µM*
COc1ccc(C2NC(=O)NC(C)=C2C(=O)OCc2ccc3c(c2)OCO3)cc1OC (centres undefined)	-14.7	u	6.7%	-24.8%	u	u
CCCCS(=O)(=O)c1oc(-c2cccs2)nc1S(=O)(=O)c1ccc(F)cc1	x	x	x	-13.9%	0.581µM*	0.82µM*
O=C(NC(Cc1c[nH]c2ccccc12)C(=O)O)OCC1c2ccccc2-c2ccccc21 (centres undefined)	52.5	3.9%	1.0%	35.5µM*	7.4%	7.8%
CCOc1ccccc1-c1cc(-c2n[nH]c(=S)n2CC)c2ccccc2n1	9.4	0.6%	-6.4%	-29.3%	18.4µM*	u
CC(Sc1nnc(-c2cccs2)n1C1CC1)C(=O)NC1(C#N)CCCCC1 (centres undefined)	x	x	x	6.4%	x	x
COc1ccccc1NC(=O)Nc1nc(C(N)CCc2ccccc2)cs1 (centres undefined)	-29.0	u	23.1µM*	u	13µM*	u
O=C(COc1ccc(Cl)cc1C1CCCCC1)NCCc1nnc2ccccn12	x	x	x	6.7%	x	x
CCOc1ccccc1CN1CCCCCCNC(=O)[C@@H]2CCC[C@@H]21	x	x	x	290.0%	x	x
NC(=O)c1ccsc1NC(=O)C1CCN(S(=O)(=O)c2cccs2)CC1	-10.2	-10.4%	-7.7%	-10.9%	u	-27.3%
Cc1ccc(-c2cnc(CCC(=O)Nc3cccc(Cl)c3)o2)cc1C	x	x	x	4.6%	x	x

Assay outcomes (PubChem)
